In PubChem BioAssay AID1159580 (chemical genetic matrix, 2015):
In all, about 5,500 compounds went through this assay and about 2,000 (36%) were called active. Not shown: some 18% with an inconclusive outcome. No stated cut-off is given here; in the data, active means normalized growth mostly below about 0.91 (no sharp cut-off); inconclusive means no clear call, values can overlap the other calls; inactive means mostly above about 0.92. Some of the results follow.

Test: chemical genetic growth profiling, strain panel (AID 1159580);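 further: tested at 20 µM; growth read once vehicle control cultures reached saturation at 30 °C; 1 = growth at the plate median or of vehicle wells; lower values mean less growth of the strain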
Conditions: S. cerevisiae deletion strains, growth OD
[1] = locus YHR030C, strain SLT2, hits give low values
[2] = locus YHR079C, strain IRE1, hits give low values
[3] = locus YJL095W, strain BCK1, hits give low values
[4] = locus YJR066W, strain TOR1, hits give low values
[5] = locus YLR113W, strain HOG1, hits give low values
[6] = locus YNL183C, strain NPR1, hits give low values
[7] = locus YOR231W, strain MKK1, hits give low values
[8] = locus YPL256C, strain CLN2, hits give low values

Measured: normalized growth

O=C(Nc1cccc(C(F)(F)F)c1)Oc1ccc(F)cc1Cl
active: [1] 0.822 | [5] 0.762 | [8] 0.778
inactive: locus YAR019C, strain CDC15, hits give low values 0.977 | locus YBL105C, strain PKC1, hits give low values 0.977 | locus YBR135W, strain CKS1, hits give low values 0.982 | locus YBR136W, strain MEC1, hits give low values 0.98 | locus YBR160W, strain CDC28, hits give low values 0.979 | locus YDL017W, strain CDC7, hits give low values 0.985 | locus YDL028C, strain MPS1, hits give low values 0.977 | locus YDL101C, strain DUN1, hits give low values 0.992 | locus YDL108W, strain KIN28, hits give low values 0.97 | locus YDL132W, strain cdc53, hits give low values 0.974 | locus YDL214C, strain PRR2, hits give low values 0.978 | locus YDR052C, strain DBF4, hits give low values 0.985 | locus YDR054C, strain cdc34, hits give low values 0.975 | locus YDR226W, strain ADK1, hits give low values 0.975 | locus YDR477W, strain SNF1, hits give low values 0.993 | locus YER123W, strain YCK3, hits give low values 0.965 | locus YER133W, strain GLC7, hits give low values 0.983 | locus YFL009W, strain cdc4, hits give low values 0.974 | locus YFL029C, strain CAK1, hits give low values 0.977 | locus YFR003C, strain YPI1, hits give low values 0.982 | locus YFR019W, strain FAB1, hits give low values 0.987 | locus YFR028C, strain CDC14, hits give low values 0.98 | locus YGR040W, strain KSS1, hits give low values 0.977 | locus YGR052W, strain FMP48, hits give low values 1 | locus YGR092W, strain DBF2, hits give low values 0.951 | [2] 0.87 | locus YHR082C, strain KSP1, hits give low values 1.1 | locus YHR205W, strain SCH9, hits give low values 0.951 | locus YIL147C, strain SLN1, hits give low values 0.975 | [3] 0.955 | locus YJL128C, strain PBS2, hits give low values 0.947 | locus YJL157C, strain FAR1, hits give low values 0.98 | locus YJR016C, strain ILV3, hits give low values 0.984 | locus YJR066W, strain TOR1 (second series), hits give low values 0.938 | [4] 1.04 | locus YKL048C, strain ELM1, hits give low values 1 | locus YKL067W, strain YNK1, hits give low values 1.01 | locus YKL101W, strain HSL1, hits give low values 0.983 | locus YKL193C, strain SDS22, hits give low values 0.983 | locus YKL203C, strain TOR2, hits give low values 1.02 | locus YLR133W, strain CKI1, hits give low values 0.976 | locus YLR403W, strain SFP1, hits give low values 0.964 | locus YML070W, strain DAK1, hits give low values 0.979 | locus YMR001C, strain CDC5, hits give low values 0.984 | locus YMR205C, strain PFK2 (second series), hits give low values 1 | locus YMR277W, strain FCP1, hits give low values 0.977 | locus YNL006W, strain LST8, hits give low values 0.976 | locus YNL020C, strain ARK1, hits give low values 0.967 | locus YNL161W, strain CBK1, hits give low values 0.983 | [6] 0.998 | locus YNL207W, strain RIO2, hits give low values 0.972 | locus YNL222W, strain SSU72, hits give low values 0.973 | locus YNL307C, strain MCK1 (second series), hits give low values 0.982 | locus YOL078W, strain AVO1, hits give low values 0.983 | locus YOL136C, strain PFK27, hits give low values 0.969 | locus YOR061W, strain CKA2, hits give low values 0.983 | locus YOR119C, strain RIO1, hits give low values 1.05 | [7] 0.912 | locus YOR329C, strain SCD5, hits give low values 0.979 | locus YPL031C, strain PHO85, hits give low values 0.97 | locus YPL153C, strain RAD53, hits give low values 0.974 | locus YPL204W, strain HRR25, hits give low values 0.992 | locus YPL209C, strain IPL1, hits give low values 0.979 | locus YPR025C, strain CCL1, hits give low values 0.979 | locus YPR106W, strain ISR1, hits give low values 0.99 | locus YPR111W, strain DBF20, hits give low values 0.964 | strain NNK1, hits give low values 0.989 | strain TSCII, hits give low values 0.972

O=C(NC(=O)c1c(F)cccc1F)Nc1cc(Cl)c(OC(F)(F)C(F)C(F)(F)F)cc1Cl (stereo unspecified)
inactive: locus YAL021C, strain ccr4, hits give low values 0.983 | locus YAL026C, strain drs2, hits give low values 0.987 | locus YAL030W, strain snc1, hits give low values 0.998 | locus YBL061C, strain skt5, hits give low values 0.974 | locus YBR009C, strain hhf1, hits give low values 0.997 | locus YBR023C, strain chs3, hits give low values 0.981 | locus YBR171W, strain sec66, hits give low values 0.987 | locus YBR231C, strain swc5, hits give low values 0.977 | locus YBR279W, strain paf1, hits give low values 0.988 | locus YCL011C, strain gbp2, hits give low values 0.987 | locus YCL016C, strain dcc1, hits give low values 0.988 | locus YCL061C, strain MRC1, hits give low values 0.989 | locus YCL069W, strain vba3, hits give low values 0.99 | locus YCR088W, strain abp1, hits give low values 0.988 | locus YDL005C, strain med2, hits give low values 0.984 | locus YDL040C, strain nat1, hits give low values 0.98 | locus YDR001C, strain nth1, hits give low values 0.991 | locus YDR069C, strain doa4, hits give low values 0.989 | locus YDR137W, strain rgp1, hits give low values 0.988 | locus YDR159W, strain sac3, hits give low values 1 | locus YDR195W, strain ref2 1.01 | locus YDR297W, strain sur2, hits give low values 0.978 | locus YDR334W, strain swr1, hits give low values 0.981 | locus YDR335W, strain msn5, hits give low values 0.99 | locus YDR392W, strain spt3, hits give low values 0.98 | locus YEL003W, strain gim4, hits give low values 1.01 | locus YEL037C, strain rad23, hits give low values 0.991 | locus YEL061C, strain CIN8 (second series), hits give low values 0.995 | locus YER015W, strain faa2, hits give low values 0.983 | locus YER016W, strain bim1, hits give low values 0.996 | locus YER111C, strain swi4, hits give low values 0.982 | locus YER155C, strain BEM2 (second series), hits give low values 0.998 | locus YFR010W, strain ubp6, hits give low values 0.986 | locus YGL167C, strain pmr1, hits give low values 0.977 | locus YGL173C, strain kem1, hits give low values 0.999 | locus YGL227W, strain vid30, hits give low values 0.997 | locus YGL240W, strain doc1, hits give low values 0.99 | locus YGL253W, strain hxk2, hits give low values 0.987 | locus YHR013C, strain ard1, hits give low values 0.96 | locus YHR027C, strain rpn1, hits give low values 0.996 | [1] 1.04 | [2] 1.03 | locus YHR142W, strain chs7, hits give low values 0.997 | locus YJL092W, strain hpr5, hits give low values 0.993 | locus YJL095W, strain BCK1 (second series), hits give low values 0.986 | [3] 1.04 | locus YJL115W, strain asf1, hits give low values 0.987 | locus YJL129C, strain trk1, hits give low values 0.988 | locus YJL154C, strain vps35, hits give low values 0.985 | locus YJL164C, strain tpk1, hits give low values 0.988 | locus YJL166W, strain qcr8, hits give low values 0.995 | locus YJL187C, strain SWE1, hits give low values 0.986 | [4] 0.977 | locus YKL160W, strain elf1, hits give low values 0.983 | locus YKR026C, strain gcn3, hits give low values 0.989 | locus YKR091W, strain srl3, hits give low values 0.989 | locus YLL001W, strain dnm1, hits give low values 0.996 | locus YLL026W, hits give low values 0.995 | locus YLL041C, strain sdh2, hits give low values 0.994 | locus YLR027C, strain aat2, hits give low values 0.993 | [5] 1.01 | locus YLR221C, strain rsa3, hits give low values 0.984 | locus YLR258W, strain gsy2, hits give low values 0.999 | locus YLR262C, strain YPT6 (second series), hits give low values 0.995 | locus YLR320W, strain mms22, hits give low values 0.981 | locus YLR342W, strain FKS1, hits give low values 0.985 | locus YLR357W, strain rsc2, hits give low values 0.994 | locus YLR370C, strain arc18, hits give low values 0.986 | locus YLR384C, strain iki3, hits give low values 0.976 | locus YML120C, strain ndi1, hits give low values 0.987 | locus YMR058W, strain fet3, hits give low values 0.994 | locus YMR125W, strain sto1, hits give low values 0.979 | locus YMR129W, hits give low values 0.997 | locus YMR205C, strain PFK2, hits give low values 0.982 | locus YMR231W, strain pep5, hits give low values 1 | locus YNL071W, strain lat1, hits give low values 0.992 | [6] 0.973 | locus YNL209W, strain ssb2, hits give low values 0.978 | locus YNL248C, strain rpa49, hits give low values 0.991 | locus YNL322C, strain KRE1 (second series), hits give low values 0.993 | locus YNR049C, strain mso1, hits give low values 0.986 | locus YOR001W, strain rrp6, hits give low values 0.987 | locus YOR070C, strain gyp1, hits give low values 0.989 | locus YOR080W, strain dia2, hits give low values 0.991 | locus YOR083W, strain WHI5, hits give low values 0.988 | locus YOR106W, strain vam3, hits give low values 0.994 | [7] 0.992 | locus YOR265W, strain rbl2, hits give low values 0.985 | locus YOR270C, strain vph1, hits give low values 0.987 | locus YOR290C, strain snf2, hits give low values 0.977 | locus YPL051W, strain arl3, hits give low values 0.997 | locus YPL078C, strain atp4, hits give low values 0.99 | locus YPL106C, strain sse1, hits give low values 0.976 | locus YPL240C, strain hsp82, hits give low values 0.984 | [8] 1.03
